Pf Dd2 growth – blocks in vitro growth of P. falciparum Dd2; P. falciparum Dd2 growth, SYBR Green, 72 h; Potency, µM (doses to about 28.9 µM), inactives show at the top dose activity, negative = inhibition, usual class: inhibitors; 120,000 compounds, 4.3% hits; active means well fitted inhibition curve with a large enough effect;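 further: plate controls were DMSO vehicle for no effect and reference drug for full effect; nearly all actives have a fitted effect of over 65% in size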
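Infected erythrocytes (Dd2, 0.3% parasitemia, 2.5% hematocrit final) are added to compound in RPMI-1640/Albumax II medium, grown 72 h at 37C in low oxygen, then lysed with saponin/Triton-X containing SYBR Green and read by fluorescence.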
Active calls of the source: *; i = inactive; [ ] = another dose, or the depositor's remark. Only a selection was taken, and hits are over-represented in it overall. Potency means the concentration at half of the fitted maximal effect.

SMILES	Pf Dd2 growth
COc1ccc(-c2cc3nc4c(c(=O)n3[nH]2)CCN(C(=O)COc2ccccc2C)C4)cc1	-1.5%
CCn1cc(CNC(=O)c2cc(-c3ccc(C)c(C)c3)nc3ccccc23)c(C)n1	i
N#Cc1cccc(NC(=O)O[C@@H]2CO[C@H]3[C@@H]2OC[C@@H]3Nc2nccc(-c3cccc(C#N)c3)n2)c1	i
CN1C(=O)[C@H]2CN(Cc3ccco3)C[C@H]2C1=O	42.0%
CCOC(=O)C1CCCN(C(=O)C2COC3(CCCCC3)N2C(=O)c2cc(F)cc(F)c2)C1 (stereo not drawn)	-3.9%
COc1ccc(CCNC(=O)c2c(OC)cc(=O)n3c2CCCC3)cc1OC	39.4%
C#CCNC(=O)C[C@@H]1c2nc(NC(=O)c3ccc(C(C)(C)C)cc3)sc2C[C@@H]2[C@](C)(CO)[C@H](O)CC[C@]21C	3.98µM*
C1CNC(c2nc(C3CCOCC3)no2)C1 (stereo not drawn)	54.6%
O=C(NCc1cccs1)c1cc2n(n1)CC(c1ccc3c(c1)OCO3)OC2 (stereo not drawn)	i
CC(CNC(=O)c1noc(-c2ccc3c(c2)OCO3)n1)c1ccccc1 (stereo not drawn)	23.3%
COCCOC1CCN(C(=O)NCc2ccc(C)cc2)CC1	-2.4%
CNC(=O)CCn1ncc2cc(OC3CCc4cccc(-c5ccc(F)cc5)c43)ccc21 (stereo not drawn)	14.1µM*
COc1ccc(-c2nc(C)nc3c2CCN(C(=O)c2ccc4c(c2)OCO4)CC3)cc1	i
CN1CC(=O)N(c2ccccc2)Cc2c1ncnc2N1CCCC1CO (stereo not drawn)	12.0%
CCc1nc(SC)ncc1C(=O)N1CCN(c2cc(Cl)ccc2C)CC1	i
CN(Cc1cc(-c2cccs2)n[nH]1)C[C@@H]1CCCN2CCCC[C@H]12	7.08µM*
COCCOC1CCOC2(CCN(C(=O)c3ccccc3OC)CC2)C1 (stereo not drawn)	-26.0%
CCN(CC)C(=O)N1C[C@H](NC(=O)c2cn(C)c(=O)[nH]c2=O)[C@@H](C2CC2)C1	-8.2%
CN(C)Cc1cc(C[C@@H]2C[C@H](NC(=O)CC(C)(C)C)C2(C)C)no1	14.1µM*
Cc1ccc(OCc2ccc(-c3nc(C#N)c(N4CCN(c5cccc(Cl)c5)CC4)o3)o2)cc1	-7.8%
Fc1ccc(OCC2CCCN(c3ccc(Cn4ccnc4)cn3)C2)cc1 (stereo not drawn)	11.2µM*
CC(C)(C)CC(=O)N1CCC(O)(c2csc(CN3CCc4ccccc4C3)n2)CC1	-25.7%[44.1 µM]
Cc1c(C(=O)OC2CCC(C)CC2)[nH]c2c1C(=O)CC(c1ccc(F)cc1)C2 (stereo not drawn)	-16.8%
CCc1nc2c(c(-c3ccc(O)cc3)n1)CCN(C(=O)c1ccc(OC)cc1)CC2	i
CC(=O)N[C@H]1CC[C@]2(C)CCC([C@H](C)C(=O)N3CCC(C)CC3)[C@H](O)[C@H]2[C@@H]1C (stereo partly drawn)	-5.7%[44.1 µM]
SMILES	Pf Dd2 growth
CCCCCCn1c(CNC(=O)c2ccccc2)nc2ccccc21	-20.2%
CCOCCOc1cccc(C(=O)N2C[C@H](C3CC3)[C@@H](N)C2)c1	-7.9%
O=C1NC(=NC2CCCC2)C2(CCN(Cc3cccnc3)CC2)N1c1cc(F)cc(F)c1	-68.0%
Cc1cccc(C(=O)N2CCC(c3noc(CO)n3)C2)c1 (stereo not drawn)	1.0%
O=C1Cc2c(-c3ccccc3OCc3ccccc3)n[nH]c2CN1Cc1ccccc1	10µM*
CC(C)c1nc2c(c(-c3ccc(O)cc3)n1)CN(C(=O)N(C)C)CC2	i
O=c1[nH]c(N2CCc3ccccc3C2)nc2c1CCN(Cc1ccccc1)CC2	7.0%[5.79 µM]
COCCN1C(=O)[C@H]2CN(Cc3ccccc3OC(F)(F)F)C[C@H]2C1=O	49.8%
CC(C)CCN1CCn2c(nnc2-c2ccc(Cl)cc2)C1	0.6%
O=C(NCCc1ccccc1)c1ccc(CSc2nc3ccncc3n2Cc2ccccc2)cc1	8.91µM*
Cc1ncoc1C(=O)NCCc1ncc(C)n1CC1CC1	-4.7%
O=C(c1ccccn1)N1CC(=O)N(C2CCCCC2)CC(OCc2ccccc2)C1 (stereo not drawn)	-13.2%
COc1ccc(CN2CC(OCc3ccccc3F)CN(C(=O)C3=NNC(=O)CC3)CC2=O)cc1 (stereo not drawn)	-19.9%
CCS(=O)(=O)N1CCC(F)(c2nc(-c3ccccc3)no2)CC1	-18.6%
O=C(NCCN1CCOCC1)C1c2ccccc2CC(=O)N1Cc1ccccc1 (stereo not drawn)	-21.0%
COc1ccc(-c2nn(-c3ccccc3)cc2CN2CCCC(C)(O)C2)c(F)c1 (stereo not drawn)	i
O=C(Cc1ccsc1)N[C@@H]1COCC[C@@H]1OCc1cscn1	-4.9%
CN(Cc1ccccc1)c1ccc(C(=O)N2CCC(CN3CCCC3=O)CC2)cn1	-11.2%
Cc1ccc(C(=O)N2[C@@H]3CC[C@H]2CC(NC(=O)c2cnc(C)cn2)C3)c(C)c1 (stereo partly drawn)	2.3%
Cc1ccc(C2=NC3(CCN(C(=O)c4ccccc4C)CC3)ON2)cc1	6.31µM*
Cc1cc(-c2ccc(S(=O)(=O)NC3CCOC4(CCOCC4)C3)o2)on1 (stereo not drawn)	15.2%
C[S+](=O)([O-])c1ccc(-c2nc(C(=O)N3CCCC3)n3ccncc23)cc1	12.6µM*
Cc1noc(C)c1S(=O)(=O)N1CCCN(Cc2ccncc2)C(c2ccccc2)CC(=O)NCC1 (stereo not drawn)	1.12µM*
COCC(=O)NC[C@H]1CCN(Cc2ccc(C)s2)C[C@H]1N(C)C	i
CN(C)C[C@@H]1CN(c2ccncn2)C[C@H]1NC(=O)c1cc(Cl)ccc1F	i
SMILES	Pf Dd2 growth
Cc1ccc(N2CCN(c3nc4c(c(=O)[nH]3)CCNC4)CC2)cc1	6.6%
COCCn1nc2n(c1=O)CCN(Cc1ccc3cc[nH]c3c1)CC2	0.3%
COCCOCC(=O)N1CC(Oc2ccc(-c3noc(-c4ccccc4)n3)cc2)C1	-16.9%
CCC(=O)Oc1ccc(/C=C(\C#N)c2nc3ccccc3[nH]2)cc1OC	-11.9%
O=C(Cn1c(=O)n(Cc2ccc(C(=O)NCc3ccccc3Cl)cc2)c(=O)c2ccccc21)Nc1ccc(F)c(Cl)c1	10µM*
Cn1cc(C2c3nccn3CCCN2C(=O)c2ncccc2F)cn1 (stereo not drawn)	2.7%
Cc1ccc2nc(N(Cc3cccnc3)C(=O)C3CCCCC3)sc2c1	2.51µM*
COc1ccc(-c2cc(CC3(NCC(C)(C)C)COC3)no2)cc1	-9.0%[44.1 µM]
c1cnc2c(c1)ncn2C1CCCCC1	-18.1%[44.1 µM]
Cc1ccc(C)c(N2CCN(C(=O)c3cnn(C(C)(C)C)c3C3CCN(C(=O)OC(C)(C)C)CC3)CC2)c1	8.91µM*
COc1ccc(C(=O)N[C@@H]2C=C[C@@H](c3c(C)nn(-c4ccc(C)c(Cl)c4)c3C)C2)cc1	4.47µM*
CN1CCC(OC2CCN(C(=O)CC3CCCC3)CC2)CC1	38.2%
Cc1c(Cl)cccc1NC(=O)NCC1CCOCC1	9.1%
O=C(NCc1ccccc1)c1ccc2nc(CCc3ccccc3)oc2c1	3.5%
Cn1cnc(S(=O)(=O)NCCc2noc(-c3ccncc3)n2)c1	51.6%
